The source of these data is ChEMBL document CHEMBL4513216, “Probing the Open Global Health Chemical Diversity Library for Multistage-Active Starting Points for Next-Generation Antimalarials” (ACS Infect Dis, 2020).

The campaign covered roughly 69,000 compounds. About 8,600 (12%) showed an effect of 50% or more. Shown is part of a subset that was picked to be rich in strong results.

For this test, the system named is Plasmodium berghei. As to the kind of experiment: Screen against P. berghei liver stage (PbLuc), transformed with Luciferase, at 10uM. Particulars: tested at 10 uM. The test is classed as functional, HepG2.
As to `N#Cc1ccc(N2CCCC(CO)(CCOc3ccccc3)C2)nc1` (configuration not stated), the INHIBITION stood at 59.1%. With `O=C(c1c[nH]c(=O)[nH]1)N1CCCC2(CCC(=O)N(C3CCCC3)C2)C1` (configuration not stated) the figure was 37.7%; with `O=C(c1cc(Br)ccc1Cl)N1CCN(Cc2ccco2)CC1`, 36.9%. With `CCCc1nnc2sc(C3CCN(C4CCN(C)CC4)CC3)nn12` the figure was 44.8%; with `Cc1sc2nc(C(F)(F)F)nc(N3CCN(S(C)(=O)=O)CC3)c2c1C`, 55%. With `CC(O)c1cn(C2CCN(C(=O)C3(C)CCCCC3)CC2)nn1` (configuration not stated) the figure was 10.3%; with `Cc1nc(C)n(CC2CN(Cc3cccs3)Cc3nccn3C2)n1` (configuration not stated), 47.4%. In the case of `CS(=O)(=O)CCN(CCCO)C1CCc2ccccc21` (configuration not stated), the INHIBITION worked out at 18.3%. With `CC(C)CCc1noc(C[S+]([O-])CC(=O)NCc2ccccc2)n1` (configuration not stated) the figure was 55.3%; with `OC1(CNCCc2nc3c(s2)CCCC3)CNCCOC1` (configuration not stated), -12.1%; with `COC1C[C@@H]2CN(C(=O)c3[nH]nc4c3CCCC4)C[C@@H]2C1` (some centres not stated), 24.8%.

As for `O=C(CCn1ccnc1)N1CCCC(n2cncn2)C1` (configuration not stated), the INHIBITION was 49%. With `Cc1nnc(-c2cccc(C#N)c2)n1C1CCN(C2CC2)C1=O` (configuration not stated) the figure was -25.7%; with `Cc1ccc(C2(O)CCN(C(=O)CCn3c(C)cccc3=O)CC2)nc1`, 28.7%; with `Cc1ccc2c(n1)N(Cc1cccnc1)CCN(C(=O)C1CCC1)C2`, 32.4%.

Take `COC(=O)c1cc(C(=O)N2CCN(C)CC2)n(-c2ccccc2)n1`: the INHIBITION was determined as 30.2%. With `COCCc1noc(CN(C)C2CCCN(c3cccnn3)C2)n1` (configuration not stated) the figure was 9.54%.

As to `Cc1nn(C)c(N2CCOCC2)c1CNC1CCc2ccccc2C1` (configuration not stated), the INHIBITION is recorded as 35.7%.

`c1ccc(CN2CCCC3(CCN(CC4CCCO4)CC3)C2)nc1` (configuration not stated): the INHIBITION is recorded as 62%. With `CN1CC[C@]2(CN(Cc3nccs3)C[C@H]2c2ccccc2)C1=O` the figure was -2.41%; with `CN(CCC(F)(F)F)C(=O)c1nc(S(C)(=O)=O)n2ccccc12`, 12.6%. For `CC(C)(C)CCCC(=O)Nc1ccnn1C1CCS(=O)(=O)C1` (configuration not stated), the INHIBITION is recorded as 46.6%. Turning to `CNC(=O)[C@@]12CCO[C@@H]1CCN(Cc1scnc1C)C2`, the INHIBITION was 19%. With `CCc1nc(CN2CCCN(c3ncnc4sccc34)CC2)no1` the figure was 95.1%; with `CCn1ccc(NC(=O)c2cc(C)on2)n1`, -9.21%; with `CC(C)(C)c1ccc(C(=O)NCCCNC(=O)c2cnccn2)cc1`, -23.45%.

On to `Cc1cc(NC(=O)NCCc2ccc(S(N)(=O)=O)cc2)n(C)n1`, for which the INHIBITION was -193%. With `COCCCNC(=O)c1ccccc1S(C)(=O)=O` the figure was 18.4%; with `COc1ccc(CC(=O)N2C[C@@H]3COC[C@]3(CN(C)C)C2)cc1`, 35.3%. With `O=c1c2c(ncn1CCO)nc1n2CCC1` the figure was 1.98%. With `Cc1nc(N2CCCC2)nc2c1CN(C(=O)NC(C)C)CC2` the figure was -9.74%; with `Cc1ccc2ncnc(N3CCOCC3c3c(C)nn(C)c3C)c2c1` (configuration not stated), 30%; with `CC(C)c1noc(CCC(=O)NCC2CCC(C(N)=O)CC2)n1` (configuration not stated), -21.8%. Regarding `Cc1ccccc1-n1cc(-c2ccnc(N[C@H](CO)C(C)C)n2)cn1`, the INHIBITION was found to be 68.2%. With `Cc1csc(C(Cc2ccsc2)NC(=O)CN(C)Cc2ccccn2)n1` (configuration not stated) the figure was 28.3%; with `C[C@@H]1CN(c2nc3c(cc2C(N)=O)CCC3)C[C@]1(C)O`, -13.8%. With `Cc1nc(CN2CCO[C@@H]3CN(Cc4cccs4)C[C@@H]3C2)cs1` the figure was 37.3%; with `COc1ccccc1CNC(=O)N1CCCC(CO)C1` (configuration not stated), -10.7%; with `CCCn1nccc1NC(=O)CN1CCCC1Cn1nc(C)nc1C` (configuration not stated), -101%. With `Cc1cccc2nc(CNC(=O)N3CCC(OCC4CC4)CC3)cn12` the figure was 51.2%; with `CC(=O)N1CCOCC(Cc2ccc3c(ccn3C)c2)C1` (configuration not stated), -20.265%; with `c1cc(CN2CC[C@@H]3CN(c4cncnc4)C[C@@H]3C2)ccn1`, 27.6%.

For the molecule `COC(=O)N1CC(C)=C(C)CN1C(=O)Nc1ccc(Cl)c(Cl)c1`, the INHIBITION was determined as -52.3%. With `C1CC(c2noc(C3CC3)n2)N(Cc2nc(C3CC3)no2)C1` (configuration not stated) the figure was 2.3%; with `COc1nccc(N2CC[C@@H](N3CCCCCC3)[C@H](O)C2)c1C#N`, 42.1%.

In the case of `CC(NCc1cccc(COC2CCCC2)c1)c1cnn(C)c1` (configuration not stated), the INHIBITION stood at -0.448%. With `O=C1CCC2(CCN(c3cccc(C(F)(F)F)n3)CC2)CN1CCO` the figure was 47.9%; with `Cn1nc(C2CCCNC2)c2c(C(=O)NC3CC3)cc(C3CC3)nc21` (configuration not stated), 52.4%. With `CCOCc1cccc(S(=O)(=O)Nc2ccn(CC)n2)c1` the figure was 18.4%. With `O=C(C1CNCCN1C(=O)CCOc1ccccc1)N1CCCC1` (configuration not stated) the figure was -27.5%. `O=C(c1ccc2[nH]ccc2c1)N1Cc2nc(CN3CCCCC3)oc2C1`: the INHIBITION came out at 50.7%.

With `CC(C)(N)c1cn(C2CCN(c3ncccc3Cl)CC2)nn1`, the INHIBITION is on record as 30.4%. With `CNC(=O)[C@H]1C[C@H]2OCC[C@H]2N(CCOc2ccc(Cl)cc2)C1` the figure was -52.3%. With `COc1ccc(Oc2cc(CN)ccn2)cc1` the figure was 62.4%.

Consider `COc1ccc2[nH]cc(C(=O)N3C[C@@H](O)[C@H](N4CCCC4)C3)c2c1`, for which the INHIBITION was 11.8%. For `Cc1cc(C)cc(OCC(=O)NC2CCN(S(C)(=O)=O)CC2)c1`, the INHIBITION is 33%. With `Cc1cc(C)n(CC2CCCCN2CCC(=O)Nc2cc(C)on2)n1` (configuration not stated) the figure was 12.7%; with `CN(C)c1cc(CNC(=O)Nc2ccc(N3CCCC3)nc2)ccn1`, 69.7%; with `c1ccc(Cc2nc(CNC3CCC4(CCNCC4)CC3)no2)cc1`, 53.7%. With `O=C(NC1CCC(O)CC1)c1cnc2c(cnn2C2CCCC2)c1` (configuration not stated) the figure was 11.3%; with `CC(C)C(CNC(=O)CCn1cncn1)N1CCc2ccccc2C1` (configuration not stated), 60.5%. With `Cc1ccoc1C(=O)N1CCn2nnc(COc3cccnc3)c2C1` the figure was 17.1%; with `Cc1[nH]c(=O)[nH]c(=O)c1CN1CCCC(CCc2ccc(F)cc2F)C1` (configuration not stated), -13.5%; with `CCCN1CCC(Cc2noc(-c3cc4cccnc4nc3C)n2)CC1`, 12.9%.

With `CS(=O)(=O)CCC(=O)Nc1nccn1Cc1ccccc1Cl`, the INHIBITION came to 53.5%. With `Cc1noc([C@@H]2C[C@H]3OCC[C@H]3N(S(=O)(=O)N(C)C)C2)n1` the figure was -13%; with `Cc1cc(C)c2ncc(C#N)c(N3CCS(=O)(=O)CC3)c2c1`, 36.3%.
